Data: PubChem BioAssay AID588591 (National Center for Advancing Translational Sciences (NCATS), 2011)
Hit rate of the full screen: of about 390,000 compounds, about 4,700 (1.2%) were called active. Inconclusive results (about 4%) are left out. Calls follow the shape of the dose curve; as a rule, active = well fitted inhibition curve with a large enough effect; inconclusive = small, poorly fitted or top-dose-only effect, or another doubt; inactive = no such curve, though single readings can be large or run the other way. The entries come from a sample that favours actives as a whole.

The compounds below were run against DNA polymerase eta (Homo sapiens) (UniProt Q9Y253) (assay: qHTS for Inhibitors of Polymerase Eta). Conditions: recombinant Pol eta, fluorescent DNA replication assay; series mostly up to 114 µM; activity change, negative = inhibition: at the top concentration.
Sequence of DNA polymerase eta (Homo sapiens) (Q9Y253 whole entry, looked up): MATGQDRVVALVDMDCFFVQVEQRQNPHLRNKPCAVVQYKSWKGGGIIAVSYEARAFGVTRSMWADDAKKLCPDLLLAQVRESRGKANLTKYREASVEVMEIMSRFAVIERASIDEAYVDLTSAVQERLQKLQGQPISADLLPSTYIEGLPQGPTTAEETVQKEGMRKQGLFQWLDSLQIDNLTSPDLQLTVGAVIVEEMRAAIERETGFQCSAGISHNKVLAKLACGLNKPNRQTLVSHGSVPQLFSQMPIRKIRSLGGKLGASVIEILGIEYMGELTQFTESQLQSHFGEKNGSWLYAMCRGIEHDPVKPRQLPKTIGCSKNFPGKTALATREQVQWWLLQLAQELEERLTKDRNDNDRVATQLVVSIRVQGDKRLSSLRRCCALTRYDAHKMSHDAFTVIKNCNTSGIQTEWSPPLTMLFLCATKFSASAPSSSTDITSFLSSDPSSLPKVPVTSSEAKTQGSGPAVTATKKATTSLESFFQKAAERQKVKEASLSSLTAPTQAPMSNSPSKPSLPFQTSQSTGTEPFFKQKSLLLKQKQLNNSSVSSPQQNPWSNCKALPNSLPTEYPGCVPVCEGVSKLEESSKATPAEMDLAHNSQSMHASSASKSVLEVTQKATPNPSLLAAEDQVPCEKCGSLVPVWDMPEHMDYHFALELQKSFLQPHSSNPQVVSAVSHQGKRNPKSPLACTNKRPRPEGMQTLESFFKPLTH
Procedure, shortened: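 Fluorescent replication assay: 50 nM final substrate added after a 15 min room-temperature compound preincubation with 10 nM enzyme. Signal taken at 0 min and again at 10 min.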
% is scaled to controls: 0 for no effect and ±100 for the full control effect; potency is read from the fitted curve at half-maximal effect.

Structure (SMILES) | activity change, negative = inhibition | Potency
CCc1ccc(-n2nc(C)c3c(C)cc(=O)n(CC(=O)Nc4ccc(F)cc4C)c32)cc1 | 4.22% (inactive) | –
CCCCOc1ccc(CNC(=O)c2ccc3c(c2)N(C)C(=O)C2CCCCN32)cc1 (configuration not stated) | -10% (inactive) | –
O=C(Nc1ccc(C(=O)OCc2cc(=O)n3nc(C4CC4)sc3n2)cc1)c1ccc(F)cc1 | 3.99% (inactive) | –
Cc1cccc(N2CCN(c3ccc(C(=O)O)cc3NC(=O)c3ccccc3F)CC2C)c1 (configuration not stated) | -3.62% (inactive) | –
CCN(C(=O)COC(=O)CCC(=O)c1cccs1)C1CCCCC1 | -2.01% (inactive) | –
C=CCSc1nnc(N2C(=O)C(O)=C(C(=O)c3ccco3)C2c2ccc(F)cc2)s1 (configuration not stated) | -17.6% (inactive) | –
CCOc1ccc(Nc2nc(Cc3nnc(SCC(=O)NC4CCCC4)n3C)cs2)cc1 | -2.6% (inactive) | –
CCOc1ccccc1C(=O)NCC(c1ccc(N(C)C)cc1)N1CCCC1 (configuration not stated) | -10.3% (inactive) | –
Cc1ccccc1NC(=O)CN1C(=O)C(C)(C)c2ccccc21 | -20.7% (inactive) | –
CCCCCCc1cc2cc(-c3nnc(-c4ccccc4)o3)c(=O)oc2cc1O | – | 39.8 µM (active)
Cc1nc2ccn(Cc3cccnc3)c(=O)c2cc1C(=O)N1CCN(c2ccccc2F)CC1 | 2.45% (inactive) | –
COc1ccc(C(=O)CSc2c(C(C)C)cnc3c2c(=O)n(C)c(=O)n3C)cc1 | -12.1% (inactive) | –
CC(=O)Nc1cc(C(=O)NCc2ccc(F)cc2)ccc1Sc1ccc(F)cc1 | -24.5% (inactive) | –
Cc1nc2nc(SCC(=O)NC3CCC(C)CC3)nn2c(C)c1Cc1ccccc1Cl (configuration not stated) | 11.3% (inactive) | –
Cc1cc(OC(C)C(=O)Nc2ccc(S(=O)(=O)Nc3onc(C)c3C)cc2)cc(C)c1Cl (configuration not stated) | -12.1% (inactive) | –
CC(C)(C)NC(=O)CSc1nc(-c2ccc(F)cc2)cc(C(F)(F)F)n1 | -14.9% (inactive) | –
COc1ccc(NC(=O)CSc2nc3ccccc3[nH]2)cc1 | – | inactive
Cn1c(=O)[nH]c(=O)c2c1nc(NCCc1ccccc1)n2Cc1ccc(F)cc1 | -20.1% (inactive) | –
CCOc1ccccc1CNC(=O)C1CCCN(S(=O)(=O)c2ccc3c(ccn3C)c2)C1 (configuration not stated) | -23.1% (inactive) | –
CCOC(=O)c1ccc(CSc2nnc3cc(C)c4ccccc4n23)cc1 | -15% (inactive) | –
COc1c(Cl)cc(C(=O)N(Cc2ccccc2F)C2CCS(=O)(=O)C2)cc1Cl (configuration not stated) | -6.43% (inactive) | –
C=CCC(CC=C)(C(N)=O)c1ccccc1 | -13.7% (inactive) | –
CC(C)(C)C(=O)OCc1nc(-c2ccc(O)c(O)c2)cs1 | – | 14.1 µM (active)
Oc1ccc(Cn2cc[nH]c2=S)cc1 | -4.7% [at 57.1 µM] (inactive) | –

Structure (SMILES) | activity change, negative = inhibition | Potency
Cc1ccc(-n2ncc3c(=O)n(Cc4cccc(C(F)(F)F)c4)cnc32)cc1C | -8.19% (inactive) | –
CCOc1ccc(Nc2oc(/C=C/c3ccc(F)cc3)nc2C#N)cc1 | -9.97% (inactive) | –
Cc1ccc2cc(/C=N/Nc3ccc(C(=O)O)cc3)c(Cl)nc2c1 | – | 50.1 µM (active)
Cc1oc2c(C)c3oc(=O)c(CC(=O)N[C@@H](CC(C)C)C(=O)N[C@@H](Cc4ccccc4)C(=O)O)c(C)c3cc2c1C | – | 20 µM (active)
COc1ccc(CN2C(=O)C(NC(=O)c3cccc(C)c3)(C(F)(F)F)N=C2c2ccccc2)cc1 (configuration not stated) | -19.9% (inactive) | –
Cc1ccc(S(=O)(=O)c2c(Nc3cccc(Cl)c3)sc(C(=O)c3ccc4c(c3)OCO4)c2N)cc1 | -12.3% (inactive) | –
CCOC(=O)/C=C/c1ccc(C(F)(F)F)cc1S(=O)(=O)NC(C)(C)C | -25% (inactive) | –
COc1ccc(NC(=O)CN2CCCN(Cc3ccccc3)S2(=O)=O)cc1 | 2.95% (inactive) | –
Cc1cc(=O)[nH]c(SCc2ccc(Cl)cc2)n1 | -11.7% (inactive) | –
COc1ccc(/C=C/C(=O)c2cc(Br)ccc(=O)c2O)cc1 | – | 31.6 µM (active)
CCCCOc1ccc(C(=O)Nc2cccc(-c3nc4ccccc4o3)c2C)cc1 | -1.02% (inactive) | –
COC(=O)c1cc(S(=O)(=O)N2CCN(c3cc(Cl)ccc3C)CC2)c[nH]1 | -31.5% (inactive) | –
COc1ccc(NC(=O)CCc2nnc3n(CC(C)C)c(=O)c4ccccc4n23)cc1OC | -8.67% (inactive) | –
O=C(COC(=O)c1ccccc1C(=O)N1CCN(c2ccccc2)CC1)NCc1ccccc1 | -14.8% (inactive) | –
Cc1nn(-c2nc(-c3ccccc3)cc(C(F)(F)F)n2)c(C)c1Cl | -26.9% (inactive) | –
c1ccc(CSc2nnc(-c3ccco3)c(-c3ccco3)n2)cc1 | – | 22.4 µM (active)
COc1ccc(OCC(=O)Nc2nnc(-c3ccco3)s2)cc1 | – | 56.2 µM (active)
CCn1c2ccccc2c2nnc(N3CCN(c4cc(C)ccc4C)CC3)nc21 | 12.8% (inactive) | –
Cc1cc(O)c(C(=O)/C=C/c2c(F)c(F)c(F)c(F)c2F)c(=O)o1 | – | 35.5 µM (active)
CC1CCCN(c2nc3c(S(=O)(=O)c4ccc(C(C)C)cc4)nnn3c3ccsc23)C1 (configuration not stated) | -12.9% (inactive) | –
COc1ccccc1N1CC(C(=O)Nc2nnc(SCC(=O)NC(C)C)s2)CC1=O (configuration not stated) | 4.61% (inactive) | –
COc1ccc(Cn2c(=O)c3oc4ccccc4c3n(CC(=O)Nc3ccc(F)cc3F)c2=O)cc1 | -8.21% (inactive) | –
COc1ccc(CCNc2ncnc3c2cnn3-c2ccc(C)cc2)cc1 | -15.2% (inactive) | –
